Targets with a hit are over-represented here; the source holds about 7,900 in all. About 0.6% of all pairs of compound and target were hits. Values without a mark were called inactive.

Sequence of UniProt Q9UK99 (Q9UK99 whole entry, looked up): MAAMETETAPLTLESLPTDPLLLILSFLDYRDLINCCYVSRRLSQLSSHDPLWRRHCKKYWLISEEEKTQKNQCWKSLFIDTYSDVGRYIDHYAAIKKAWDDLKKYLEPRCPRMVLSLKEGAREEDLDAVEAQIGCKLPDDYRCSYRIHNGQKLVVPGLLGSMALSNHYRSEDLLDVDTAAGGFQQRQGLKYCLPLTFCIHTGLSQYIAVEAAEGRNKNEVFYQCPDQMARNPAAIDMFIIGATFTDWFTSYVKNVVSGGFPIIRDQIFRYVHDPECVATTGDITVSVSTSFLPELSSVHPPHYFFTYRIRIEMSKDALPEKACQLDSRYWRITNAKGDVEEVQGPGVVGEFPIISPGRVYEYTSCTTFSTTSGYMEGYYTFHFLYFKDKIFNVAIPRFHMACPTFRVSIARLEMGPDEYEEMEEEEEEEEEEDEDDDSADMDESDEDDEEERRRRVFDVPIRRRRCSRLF
Sequence of UniProt O00458 (O00458 whole entry, looked up): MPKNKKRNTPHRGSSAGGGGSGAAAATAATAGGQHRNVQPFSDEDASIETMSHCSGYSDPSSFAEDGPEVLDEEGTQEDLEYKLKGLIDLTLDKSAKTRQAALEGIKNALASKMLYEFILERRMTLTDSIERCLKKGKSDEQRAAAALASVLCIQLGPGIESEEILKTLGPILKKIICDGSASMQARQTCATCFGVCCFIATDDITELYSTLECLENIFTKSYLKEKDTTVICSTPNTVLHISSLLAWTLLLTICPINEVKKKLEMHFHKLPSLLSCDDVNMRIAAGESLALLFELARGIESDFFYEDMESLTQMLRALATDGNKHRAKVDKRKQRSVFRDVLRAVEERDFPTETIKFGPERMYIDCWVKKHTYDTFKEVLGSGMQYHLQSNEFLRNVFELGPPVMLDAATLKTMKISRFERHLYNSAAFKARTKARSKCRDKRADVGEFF
Sequence of UniProt P00367 (P00367 whole entry, looked up): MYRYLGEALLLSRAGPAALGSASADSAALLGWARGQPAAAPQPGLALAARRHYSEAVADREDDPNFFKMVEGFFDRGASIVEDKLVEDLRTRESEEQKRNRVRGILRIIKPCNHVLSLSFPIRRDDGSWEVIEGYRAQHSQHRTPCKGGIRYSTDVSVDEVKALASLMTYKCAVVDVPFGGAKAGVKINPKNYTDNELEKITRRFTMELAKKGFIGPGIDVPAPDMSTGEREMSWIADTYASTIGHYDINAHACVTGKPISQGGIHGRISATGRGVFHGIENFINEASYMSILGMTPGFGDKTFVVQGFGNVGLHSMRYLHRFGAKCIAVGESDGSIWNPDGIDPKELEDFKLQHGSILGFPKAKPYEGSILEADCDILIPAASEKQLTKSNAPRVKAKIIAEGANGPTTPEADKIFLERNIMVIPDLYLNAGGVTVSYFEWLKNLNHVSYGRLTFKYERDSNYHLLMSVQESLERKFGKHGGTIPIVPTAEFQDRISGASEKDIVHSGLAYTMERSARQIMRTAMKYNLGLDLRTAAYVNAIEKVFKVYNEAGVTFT
Sequence of UniProt P09211 (P09211 whole entry, looked up): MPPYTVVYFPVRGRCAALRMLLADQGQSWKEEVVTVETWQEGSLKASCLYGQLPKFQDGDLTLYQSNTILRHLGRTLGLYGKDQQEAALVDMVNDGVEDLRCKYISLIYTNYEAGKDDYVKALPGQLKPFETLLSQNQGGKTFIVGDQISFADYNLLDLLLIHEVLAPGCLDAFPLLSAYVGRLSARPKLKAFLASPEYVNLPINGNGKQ
Sequence of UniProt P36915 (P36915 whole entry, looked up): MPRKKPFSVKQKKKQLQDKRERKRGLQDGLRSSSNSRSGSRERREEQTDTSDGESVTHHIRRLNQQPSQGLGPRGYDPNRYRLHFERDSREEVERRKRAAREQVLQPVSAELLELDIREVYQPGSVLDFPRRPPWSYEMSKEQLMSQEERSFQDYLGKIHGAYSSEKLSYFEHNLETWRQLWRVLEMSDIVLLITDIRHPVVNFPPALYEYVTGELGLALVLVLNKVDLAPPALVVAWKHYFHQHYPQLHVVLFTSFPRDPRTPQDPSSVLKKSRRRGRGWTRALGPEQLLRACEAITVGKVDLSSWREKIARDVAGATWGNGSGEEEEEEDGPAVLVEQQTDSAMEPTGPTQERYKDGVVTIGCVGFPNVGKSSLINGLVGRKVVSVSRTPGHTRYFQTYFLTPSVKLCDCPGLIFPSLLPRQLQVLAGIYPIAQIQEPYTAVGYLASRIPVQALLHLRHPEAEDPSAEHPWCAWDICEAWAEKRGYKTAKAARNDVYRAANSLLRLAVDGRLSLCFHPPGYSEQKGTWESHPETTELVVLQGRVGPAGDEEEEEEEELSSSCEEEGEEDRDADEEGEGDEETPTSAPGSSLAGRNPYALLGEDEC
Sequence of UniProt Q9UKN8 (Q9UKN8 whole entry, looked up): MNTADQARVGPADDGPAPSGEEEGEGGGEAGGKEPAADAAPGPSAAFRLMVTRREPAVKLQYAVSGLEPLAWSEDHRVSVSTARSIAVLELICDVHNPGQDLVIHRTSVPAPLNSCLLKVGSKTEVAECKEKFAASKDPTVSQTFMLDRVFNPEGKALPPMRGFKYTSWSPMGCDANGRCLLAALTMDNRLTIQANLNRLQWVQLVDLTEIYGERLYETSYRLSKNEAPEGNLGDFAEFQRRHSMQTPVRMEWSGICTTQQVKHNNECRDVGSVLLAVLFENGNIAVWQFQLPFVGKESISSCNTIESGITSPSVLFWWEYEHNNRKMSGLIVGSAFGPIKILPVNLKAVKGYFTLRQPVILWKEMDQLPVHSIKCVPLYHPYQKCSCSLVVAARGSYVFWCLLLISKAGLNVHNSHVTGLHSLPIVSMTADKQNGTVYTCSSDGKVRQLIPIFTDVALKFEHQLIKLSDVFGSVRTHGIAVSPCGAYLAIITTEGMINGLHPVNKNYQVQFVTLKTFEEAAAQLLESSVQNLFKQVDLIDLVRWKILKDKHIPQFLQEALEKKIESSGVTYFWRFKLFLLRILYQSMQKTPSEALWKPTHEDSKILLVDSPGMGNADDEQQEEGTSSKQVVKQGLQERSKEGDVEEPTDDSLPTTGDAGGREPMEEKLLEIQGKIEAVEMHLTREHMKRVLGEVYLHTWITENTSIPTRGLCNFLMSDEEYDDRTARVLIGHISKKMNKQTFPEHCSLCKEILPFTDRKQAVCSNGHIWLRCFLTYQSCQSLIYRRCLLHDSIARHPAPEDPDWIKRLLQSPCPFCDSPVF
Sequence of UniProt O43824 (O43824 whole entry, looked up): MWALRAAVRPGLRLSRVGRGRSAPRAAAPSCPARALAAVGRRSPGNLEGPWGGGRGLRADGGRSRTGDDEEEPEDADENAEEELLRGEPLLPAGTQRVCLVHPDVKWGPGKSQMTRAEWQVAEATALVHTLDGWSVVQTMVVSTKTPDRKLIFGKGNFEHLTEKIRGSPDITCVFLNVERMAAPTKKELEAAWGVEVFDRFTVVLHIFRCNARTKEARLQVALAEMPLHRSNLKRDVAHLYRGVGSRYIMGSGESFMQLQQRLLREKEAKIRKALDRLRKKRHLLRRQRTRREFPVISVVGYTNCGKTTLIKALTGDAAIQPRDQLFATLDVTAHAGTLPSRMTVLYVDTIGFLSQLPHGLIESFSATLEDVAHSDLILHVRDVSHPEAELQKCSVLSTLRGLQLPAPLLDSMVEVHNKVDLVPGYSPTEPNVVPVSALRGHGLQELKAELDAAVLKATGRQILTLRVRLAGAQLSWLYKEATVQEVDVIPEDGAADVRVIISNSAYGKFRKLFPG
Sequence of UniProt P22830 (P22830 whole entry, looked up): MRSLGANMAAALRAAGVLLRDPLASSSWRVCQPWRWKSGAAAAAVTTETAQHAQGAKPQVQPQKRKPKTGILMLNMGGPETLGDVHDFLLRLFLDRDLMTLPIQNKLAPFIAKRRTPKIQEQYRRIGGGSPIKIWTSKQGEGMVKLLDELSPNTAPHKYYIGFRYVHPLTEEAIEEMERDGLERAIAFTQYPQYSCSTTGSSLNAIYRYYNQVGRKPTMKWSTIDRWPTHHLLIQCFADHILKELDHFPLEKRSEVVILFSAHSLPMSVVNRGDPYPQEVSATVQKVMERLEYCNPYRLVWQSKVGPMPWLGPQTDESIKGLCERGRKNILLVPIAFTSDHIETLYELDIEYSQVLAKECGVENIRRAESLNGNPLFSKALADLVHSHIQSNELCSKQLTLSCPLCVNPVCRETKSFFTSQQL
Sequence of UniProt P36969 (P36969 whole entry, looked up): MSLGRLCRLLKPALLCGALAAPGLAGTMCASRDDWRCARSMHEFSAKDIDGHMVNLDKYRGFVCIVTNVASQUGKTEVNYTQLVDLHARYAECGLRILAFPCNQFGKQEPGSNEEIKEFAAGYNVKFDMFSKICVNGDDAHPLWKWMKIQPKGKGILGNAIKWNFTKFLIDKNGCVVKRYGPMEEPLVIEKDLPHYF
Sequence of UniProt P15586 (P15586 whole entry, looked up): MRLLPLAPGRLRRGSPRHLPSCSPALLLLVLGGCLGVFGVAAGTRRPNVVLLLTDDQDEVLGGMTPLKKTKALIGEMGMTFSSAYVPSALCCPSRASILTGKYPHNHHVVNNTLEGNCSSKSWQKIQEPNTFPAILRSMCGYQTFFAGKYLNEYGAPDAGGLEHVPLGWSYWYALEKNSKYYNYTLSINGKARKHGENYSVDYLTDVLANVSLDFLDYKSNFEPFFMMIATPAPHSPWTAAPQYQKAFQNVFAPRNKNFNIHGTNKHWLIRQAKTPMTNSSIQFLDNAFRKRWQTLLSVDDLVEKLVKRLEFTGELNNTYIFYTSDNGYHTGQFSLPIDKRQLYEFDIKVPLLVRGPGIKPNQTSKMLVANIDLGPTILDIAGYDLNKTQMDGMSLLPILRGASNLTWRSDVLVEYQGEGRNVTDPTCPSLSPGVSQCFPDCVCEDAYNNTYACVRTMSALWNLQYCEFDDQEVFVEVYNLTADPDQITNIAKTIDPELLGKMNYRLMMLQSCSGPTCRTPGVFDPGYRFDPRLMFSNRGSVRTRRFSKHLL
Sequence of UniProt Q01628 (Q01628 whole entry, looked up): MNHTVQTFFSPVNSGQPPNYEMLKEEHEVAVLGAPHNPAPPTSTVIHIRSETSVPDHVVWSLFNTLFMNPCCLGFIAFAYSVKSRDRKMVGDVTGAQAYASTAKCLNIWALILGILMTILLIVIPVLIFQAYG

Compound in one test: C1=CC=C(C=C1)[C@H](COC2=CC3=C(C=C2)NC(=O)N3)NC(=O)C4=CC=CN(C4=O)CC5=CC(=C(C=C5)F)F
Kind of test: log2 fold change, soluble protein after heating vs DMSO (PISA); higher = thermal stabilisation; K562 cells, 10 uM, 30 min; active = over 0.2 and 3.5 SD of the protein, either way, in both replicates (recomputed). A digest of the protocol:
(§1)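 Thermal stability values are relative to control samples and come from duplicates. They are expressed as log2 fold changes. For measurement, K562 cells (2×10^6 cells/mL) received 10 μM compound for 30 min, and aliquots were heated for 3 min over 48°C-58°C, pooled, and extracted at 4°C in PBS with 0.5% NP-40. Soluble protein, the supernatant after 21,000xg for 90 min, was quantified by TMTpro 16plex LC-MS/MS with equalised channel sums.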
Turning to GNS (UniProt P15586), the log2 fold change was 0.037. Same read-out and setting: to GTF3C4 (UniProt Q9UKN8) belongs 0.027.

FECH isoform 2 (UniProt P22830): the log2 fold change is 0.008. For GLUD1 (UniProt P00367), the log2 fold change was 0.046. Consider GALNT4 (UniProt Q8N4A0), for which the log2 fold change was 0.007. Still for that read-out and setting: to GNL1 (UniProt P36915) belongs -0.042.

For FBXO3 (UniProt Q9UK99), the log2 fold change is 0.006. The same measure, in the same setting: the value for IFRD1 (UniProt O00458) was -0.011; that for GTPBP6 (UniProt O43824) was 0.038; that for GPX4 (UniProt P36969) was 0.029. Same read-out and setting: to GSTP1 (UniProt P09211) belongs -0.013.

Compound in another test: CC1=C(SC2=C1C(=N[C@H](C3=NN=C(N32)C)CC(=O)N)C4=CC=C(C=C4)Cl)C
The test is described as above. Summed up: as §1
For HNRNPUL2 (UniProt Q1KMD3), the log2 fold change is -0.05. Same read-out and setting: the value for FOXK1 (UniProt P85037) was -0.042; that for GTF2A1 (UniProt P52655) was -0.021. Turning to HSD17B12 (UniProt Q53GQ0), the log2 fold change is 0.061. Same read-out and setting: to IDI1 isoform 2 (UniProt Q13907) belongs 0.024; to HEXA (UniProt P06865), -0.004. On the same count and under the same terms, the value for GCC2 (UniProt Q8IWJ2) was -0.116; that for FDXR isoform 7 (UniProt P22570) was 0.106. Same read-out and setting: to IFT80 isoform 3 (UniProt Q9P2H3) belongs 0.052. Turning to HIST2H2BF isoform 2 (UniProt Q5QNW6), the log2 fold change is -0.273. Same read-out and setting: to IFITM3 (UniProt Q01628) belongs -0.024; to GLUL (UniProt P15104), 0.005. The same measure, in the same setting: the value for HIP1 (UniProt O00291) was -0.009; that for GLS (UniProt O94925) was 0.114; that for HIC2 (UniProt Q96JB3) was -0.053. On the same count and under the same terms, to GNPAT (UniProt O15228) belongs 0.043.

Take GTF2H3 (UniProt Q13889): the log2 fold change is 0.065. Same read-out and setting: to FKBP3 (UniProt Q00688) belongs 0.003; to GLA (UniProt P06280), -0.019; to HNRNPH1 (UniProt P31943), -0.007.

As to HNRNPUL1 (UniProt Q9BUJ2), the log2 fold change was -0.028. Still for that read-out and setting: the value for GMEB1 (UniProt Q9Y692) was 0.084. Consider GALK1 isoform 2 (UniProt P51570), for which the log2 fold change was 0.016. On the same count and under the same terms, the value for GNS (UniProt P15586) was 0.011. The same measure, in the same setting: the value for GTF3C4 (UniProt Q9UKN8) was 0.065.

In the case of FECH isoform 2 (UniProt P22830), the log2 fold change was 0.03. On the same count and under the same terms, the value for GLUD1 (UniProt P00367) was 0.065; that for GALNT4 (UniProt Q8N4A0) was 0.062; that for GNL1 (UniProt P36915) was -0.007.

Regarding FBXO3 (UniProt Q9UK99), the log2 fold change was -0.03. Still for that read-out and setting: to IFRD1 (UniProt O00458) belongs -0.069; to GTPBP6 (UniProt O43824), 0.007.

As to GPX4 (UniProt P36969), the log2 fold change is 0.001.

On to GSTP1 (UniProt P09211), for which the log2 fold change is 0.039.
